# Tau fluor cs: Counterscreen qHTS for Inhibitors of Tau Fibril Formation, Fluorescence Polarization. Potency, µM (highest dose often 57.7 µM). 280,000 tested, 0.93% active. tau K18 P301L Alexa594 fluorescence, heparin fibrillization; further: nearly all actives have a fitted effect of over 55% in size
#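 Human tau K18 P301L (15 uM unlabeled, 0.24 uM Alexa 594-labeled) in 100 mM sodium acetate pH 7 with 20 uM heparin, 6 hr at 37 C. ThT 30 uM added, 1 hr ambient; Alexa 594 FP and total fluorescence read at 555/632 nm.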
# Tau ThT inhib: qHTS for Inhibitors of Tau Fibril Formation, Thioflavin T Binding. Potency, µM (highest dose often 57.4 µM), most hits filed as inhibitors. 270,000 tested, 2.1% active. Microtubule-associated protein tau (Homo sapiens), P10636. recombinant tau K18 P301L, heparin-induced fibrillization, ThT fluorescence; further: nearly all actives have a fitted effect of over 55% in size
# Target sequence (P10636 561-689 P618L limits assumed): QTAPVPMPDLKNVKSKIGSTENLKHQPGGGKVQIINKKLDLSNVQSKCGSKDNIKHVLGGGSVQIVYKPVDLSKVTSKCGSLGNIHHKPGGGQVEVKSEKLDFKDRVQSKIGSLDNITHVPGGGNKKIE
#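 Using a mix of unlabeled (15 uM) and Alexa 594-labeled (0.24 uM) tau K18 P301L, heparin-triggered fibrillization over 6 hr at 37 C was scored by ThT fluorescence.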
# Tau FP inhib: qHTS for Inhibitors of Tau Fibril Formation, Fluorescence Polarization. Microtubule-associated protein tau (Homo sapiens), P10636. K18 P301L tau heparin fibrillization, Alexa594 FP, 6 h. Potency, µM (titrated, usually from 57.7 µM), usual class: inhibitors. 280,000 tested, 0.39% active; further: nearly all actives have a fitted effect of over 55% in size
#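 Human tau K18 […] P301L fragment, 15 uM unlabeled plus 0.24 uM Alexa 594-labeled tau (final), with compound and 20 uM heparin in 100 mM sodium acetate pH 7; 6 hr at 37 C, then Alexa 594 FP read.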
# Sfp PPTase inh: qHTS Assay for Inhibitors of Bacillus subtilis Sfp phosphopantetheinyl transferase (PPTase); 4'-phosphopantetheinyl transferase ffp (Bacillus subtilis), Q9F4F7; Biochemical Sfp PPTase activity, qHTS; Potency, µM, most hits filed as inhibitors; 310,000 tested, 3.5% active;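 further: the enzyme is Sfp with the accession as filed and its product quenches rhodamine fluorescence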
#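 Fluorescence-quenching assay: 15 nM Sfp-PPTase preincubated 15 min at room temperature with compound, then 5 uM rhodamine-CoA and 12.5 uM BHQ-2-labelled YbbR peptide added. Fluorescence (ex 525/em 598 nm) read at start and after 30 min; difference gives rate.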
# PLK1 PBD block: qHTS for Inhibitors of PLK1-PDB (polo-like kinase 1 - polo-box domain): Primary Screen; Potency, µM, actives largely listed as inhibitors; Serine/threonine-protein kinase PLK1 (Homo sapiens), P53350; 360,000 tested, 2.8% active; Plk1 PBD binding of FITC phosphopeptide, fluorescence polarization; further: series mostly up to about 57 µM; nearly all actives have a fitted effect of over 65% in size
# VDR inh: Inhibitors of the vitamin D receptor (VDR): qHTS | AID 504847, 2011 | 400,000 tested, 0.93% active | VDR-SRC2-3 peptide fluorescence polarization, 2 h | Vitamin D3 receptor (Homo sapiens), P11473 | Potency, µM, actives largely listed as inhibitors
#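 Compounds are added to VDR with labelled SRC2-3 coactivator peptide and held 2 h at room temperature. Inhibition of the VDR–peptide interaction is then read as a change in fluorescence polarization.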
# Sfp PPTase conf: Confirmation qHTS Assay for Inhibitors of Bacillus subtilis Sfp phosphopantetheinyl transferase (PPTase) | shares compounds with Sfp PPTase inh | Sfp PPTase enzymatic assay, qHTS titration | Potency, µM (titrated, usually from 114 µM), usual class: inhibitors | 380 tested, 79% active
# Target sequence (Q9F4F7 whole entry, looked up): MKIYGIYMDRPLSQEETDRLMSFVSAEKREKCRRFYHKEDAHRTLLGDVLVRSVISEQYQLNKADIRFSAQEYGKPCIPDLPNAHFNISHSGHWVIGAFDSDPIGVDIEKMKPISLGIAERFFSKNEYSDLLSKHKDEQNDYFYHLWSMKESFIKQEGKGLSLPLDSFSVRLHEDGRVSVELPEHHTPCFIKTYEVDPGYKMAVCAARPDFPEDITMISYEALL
# Sfp gel assay: Gel-Based Assay for Inhibitors of Bacillus subtilis Sfp phosphopantetheinyl transferase (PPTase); shares compounds with Sfp PPTase inh; purified Sfp, gel-based phosphopantetheinylation read-out; Potency, µM, most hits filed as inhibitors; 210 tested, 20% active; AID 2707, 2010;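 active means potency below 100 µM; inconclusive means dose-dependent response but potency above 100 µM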;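 further: potency is an IC50 for inhibitors of Sfp transfer activity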
# Numbers stand for hits; . = inactive; ? = inconclusive; / = no result given; ! = a repeat was not active. Rows were chosen to be rich in hits. Some 6% of all compounds tested hit in one or more screens of this group. Unless noted, the call rests on the fitted dose curve; in most records, active means well fitted curve in the direction sought with a large enough effect; inconclusive means small, poorly fitted or top-dose-only effect, or another doubt; inactive means no such curve, though single readings can be large; an effect the other way counts as inactive or inconclusive.
SMILES,Tau fluor cs,Tau ThT inhib,Tau FP inhib,Sfp PPTase inh,PLK1 PBD block,VDR inh,Sfp PPTase conf,Sfp gel assay
Cc1cc(Nc2cccc(Cl)c2)nc(NCc2ccccc2)n1,?,?,?,16µM,.,.,59µM,?
COC(=O)C1[C@@H](OC)C(OC(=O)COc2ccc(OC)cc2)C[C@@H]2CN3CCc4c([nH]c5cc(OC)ccc45)[C@H]3C[C@H]12 (stereo not given in full),/,/,/,.,/,.,/,/
CCC(=O)Nc1ccc(C)cc1-c1nc2ccccc2n(CC(=O)Nc2ccccc2Cl)c1=O,.,.,.,/,/,.,/,/
COc1ccc(OC)c(CNC(=O)c2cnc3c(C)cccn3c2=O)c1,.,.,.,/,/,.,/,/
Cc1ccc([C@H]2C(C(=O)O)=CC[C@@H](c3ccc(Cl)cc3)N2S(=O)(=O)c2ccccc2C)cc1,/,/,/,/,?,.,/,/
O=C(N/N=C/c1ccc(N2CCCCC2)o1)C(O)(c1ccccc1)c1ccccc1,.,?,?,8.9µM,/,/,37µM,/
Cc1nn(-c2ccccc2)c2nc(-c3ccco3)cc(C(=O)O)c12,.,?,.,13µM,?,.,21µM,?
CCCCOC(=O)Nc1nc2ccc(OC)cc2s1,.,.,.,.,.,.,/,/
COC(=O)c1c(NC(=O)c2ccc(C)o2)sc2c1CCCCC2,.,?,.,14µM,.,.,37µM,.
CC(=O)N1N=C(c2ccc(C)cc2)CC1c1cn(-c2ccccc2)nc1-c1cccs1 (stereo not given),.,?,.,/,/,.,/,/
CCc1ccccc1NC(=O)CN(Cc1ccccc1)S(=O)(=O)c1ccc2nc(C)sc2c1,.,.,.,/,/,.,/,/
CCc1ccc(OCc2ccccc2C(=O)Nc2ccc3nc(C)cc(N)c3c2)cc1,?,?,?,13µM,/,.,47µM,/
CN(Cc1ccccc1)C(=O)COC(=O)CCC(=O)c1ccc(F)cc1,/,/,/,/,.,.,/,/
Cn1c(SCC(=O)c2cc3ccccc3o2)nnc1-c1ccccc1,.,?,.,13µM,?,?,53µM,/
O=C(O)Cc1ccc(NC(=O)Nc2ccc(Br)cc2)cc1,.,.,.,40µM,.,.,?,/
CN(C)S(=O)(=O)N1CCN(c2ccc([N+](=O)[O-])c(NC3CC3)c2)CC1,.,?,.,.,.,.,/,/
COc1ccc(/C=C/C(=O)Nc2nnc(C(C)C)s2)cc1OC,.,/,.,.,.,.,/,/
COC(=O)C(CC(=O)c1ccc(Br)cc1)n1ccnc1 (stereo not given),.,?,.,1.6µM,/,/,8.3µM,/
COc1ccccc1NC(=O)CSc1nnc(-c2ccccn2)n1Cc1ccco1,.,.,.,4.5µM,.,.,59µM,.
CN1CCC(=C2c3ccccc3C=Cc3ccccc32)CC1,.,.,?,45µM!,.,.,83µM,.
Cn1ccnc1C(O)c1cc(C(C)(C)C)c(O)c(C(C)(C)C)c1 (stereo not given),.,?,.,45µM,.,.,47µM,/
CCOC(=O)c1c(NS(=O)(=O)c2cccc(OC)c2)sc2c1CCC2,.,?,.,2.8µM,?,.,26µM,/
CCOC(=O)c1c(C)[nH]c(C2=NNC(=NC3CC3)SC2)c1C,?,16µM,?,7.1µM,30µM,8.9µM,42µM,/
O=C(O)Cc1sc(Nc2ccc(Cl)cc2)nc1-c1cccs1,?,?,.,1.3µM,?,.,59µM,/
Cc1cc2nc3ccc(=[N+](C)C)cc-3sc2cc1N,?,1.1µM,8.9µM,25µM,?,?,37µM,/
SMILES,Tau fluor cs,Tau ThT inhib,Tau FP inhib,Sfp PPTase inh,PLK1 PBD block,VDR inh,Sfp PPTase conf,Sfp gel assay
CCOC(=O)c1sc(NC(=S)NC(=O)C2CCCC2)cc1C,.,.,?,.,.,.,/,/
COC(=O)Oc1nsnc1N1CCOCC1,.,?,?,13µM,2.7µM,.,11µM,/
O=c1c2ccccc2ncn1Cc1ccc(Cl)c(Cl)c1,/,/,/,.,.,.,/,/
Cc1cccc(NC(=O)c2c(NC(=O)c3ccco3)sc3c2CCC(C(C)(C)C)C3)c1 (stereo not given),.,.,.,/,/,.,/,/
COC(=O)c1ccc(-c2nc(O)c(C)s2)cc1,.,13µM,?,14µM,7.5µM,79µM,47µM,/
Nc1nnc(N)c2ccccc12,.,.,.,.,.,.,/,/
COC(=O)c1cc(=O)c(O)c2c(O)c(O)ccc2c1,?,3.5µM,7.9µM,32µM,/,22µM,9.4µM,.
O=C(CSc1ncnc2sc3c(c12)CCCCC3)NCc1ccco1,.,.,.,14µM,.,.,53µM,/
CCC(=O)N1CCc2cc(Br)cc(S(=O)(=O)CCC(=O)N3CCN(c4ccc(OC)cc4)CC3)c21,.,.,.,/,/,.,/,/
N[C@@H](Cc1ccc(O)c(O)c1)C(=O)O,/,/,/,40µM,.,.,.,?
O=C(CN1C(=O)NC2(CCc3ccccc32)C1=O)Nc1ccc(Cl)cc1F (stereo not given),/,/,/,/,.,/,/,/
COc1ccccc1-n1nc(-c2ccccc2)c2cnc3c(F)cc(F)cc3c21,.,.,.,/,/,.,/,/
CCN(CC)C1=CC(=O)OC12CCCCC2,.,.,.,35µM,11µM,.,?,/
Cc1ccc(-n2c(Cc3cccn3C)nnc2SCC(=O)NCc2ccco2)cc1,.,.,.,6.3µM,.,.,?,.
c1nc(N2CCNCC2)c2cc(-c3ccoc3)ccc2n1,/,/,/,.,/,.,/,/
CN1CCN(C(c2cccnc2)c2ccc3cccnc3c2O)CC1 (stereo not given),.,.,.,2.8µM,19µM,.,42µM,/
NNc1nncc2ccccc12,.,?,?,5µM!,/,.,?,74µM
CC(C)c1ccc(Cn2ccc3c4c(N)nc(NC5CC5)nc4ccc32)cc1,?,.,.,5µM,/,.,13µM,?
Cc1cc(NC(=O)CN2C(=O)CC(c3ccco3)Sc3ccccc32)no1 (stereo not given),.,.,.,2.5µM,.,.,15µM,.
CC(C)CN1C(=O)/C(=C/c2cccs2)NC1=S,?,?,.,.,.,.,/,/
O=C(O)c1ccc(-n2c(=O)c3ccccc3c3ccccc3c2=O)cc1,.,.,.,7.9µM,?,?,74µM,?

# Screening results: PubChem, National Center for Advancing Translational Sciences (NCATS)
